The text below walks through data of PubChem BioAssay.

For assay [1], the system named is Human papillomavirus type 1a protein E7 (residues 44-93). As to the kind of experiment: small molecules binding HPV E7 44-93 – biochemical, small-molecule microarray, residues 44-93, 635 nm fluorescence, primary screen (AID 1108).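 Note: E7 fragment applied at 1 µg/mL in TBST for 1 h at 4 C; score combines spot fluorescence with its signal to noise ratio.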 The conditions noted are these: fluorescence 635 nm, higher = more signal.
Assay [2] in a line: hepatitis C replication reporter changes, two-sided – Huh7 cells, luciferase reporter, HCV replication inhibitor project, primary screen (AID 1109).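 Note: huh7 hepatoma cells harbouring a luciferase neomycin HCV replicon reporter; luciferase luminescence as measure of HCV replicon replication; test concentration not given here.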 To be noted: Huh7 HCV replicon luciferase reporter, 48 h; higher = more signal. (In general: In a reporter assay the amount or activity of a reporter protein is the signal.)
The target in assay [3] is Left-right determination factor 2 (Homo sapiens) (UniProt O00292). The experiment in a line: small molecules binding LEFTY2 protein – biochemical, small-molecule microarray, 635 nm fluorescence scan, primary screen (AID 1110). The conditions noted are these: higher = more signal.
Sequence of Left-right determination factor 2 (Homo sapiens) (O00292 whole entry, looked up): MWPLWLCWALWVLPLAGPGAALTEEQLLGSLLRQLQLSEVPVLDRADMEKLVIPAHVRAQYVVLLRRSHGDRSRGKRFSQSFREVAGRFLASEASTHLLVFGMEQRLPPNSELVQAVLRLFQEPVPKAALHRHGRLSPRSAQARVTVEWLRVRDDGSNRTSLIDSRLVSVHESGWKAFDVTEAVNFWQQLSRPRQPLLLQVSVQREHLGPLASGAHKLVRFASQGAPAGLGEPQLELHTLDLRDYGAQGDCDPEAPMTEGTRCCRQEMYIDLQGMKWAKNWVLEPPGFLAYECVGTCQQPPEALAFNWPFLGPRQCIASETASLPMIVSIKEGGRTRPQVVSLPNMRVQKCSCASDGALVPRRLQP
Assay [4] addresses Calmodulin-1 (Homo sapiens) (UniProt P0DP23). As to the kind of experiment: small molecules binding calmodulin-1 with EGTA – biochemical, small-molecule microarray, Cy5-labelled CALM1, profiling panel (AID 1111).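 Note: labelled calmodulin applied in Tris saline Tween buffer holding calcium plus EGTA and DTT.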 The conditions noted are these: Cy5-CALM1 binding fluorescence, higher = more signal.
Assay [5] has the same target. The experiment in a line: small molecules binding Ca-loaded calmodulin-1 – biochemical, small-molecule microarray, Cy5-labelled CALM1, plus calcium, artefact control for SMM control-protein annotation, profiling panel (AID 1112).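 Note: score merges spot fluorescence with signal to noise from triplicate slides.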 To be noted: Cy5-CALM1 binding fluorescence, higher = more signal.
The nature of assay [6]: probe aWnt5a binding to arrayed compounds – biochemical, biotinylated probe, 635/667 nm fluorescence, primary screen (AID 1113).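 Note: score merges 667 nm fluorescence intensity with signal-to-noise per printed feature.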 To be noted: small-molecule microarray, higher = more signal.
Assay [7] can be described thus: probe aShh binding to arrayed compounds – biochemical, biotinylated probe, 635/667 nm fluorescence, primary screen (AID 1114).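 Note: probe is biotin-labelled aShh protein from a stem cell growth factor screen; measures binding of labelled protein to compounds printed on the slide; score merges feature fluorescence at 667 nm with signal-to-noise.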 To be noted: small-molecule microarray, higher = more signal.
Assay [8] is described as follows: probe aNog binding to arrayed compounds – biochemical, biotinylated probe, 635/667 nm fluorescence, primary screen (AID 1115).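 Note: probe is biotinylated aNog protein used at 0.15 µg/mL for 1 h at 4 C; z-score combines 667 nm fluorescence of each spot with its signal to noise.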 To be noted: small-molecule microarray, higher = more signal.
Assay [9] addresses Torsin-1A-interacting protein 1 (Homo sapiens) (UniProt Q5JTV8). As to the kind of experiment: compound microarray binding of lysate hLAP1 – cell lysate, small-molecule microarray, COS7 lysate, 635/667 nm fluorescence, primary screen (AID 1116). To be noted: 635 nm fluorescence, higher = more signal.
In assay [10] the target is Alpha-bungarotoxin (Bungarus multicinctus) (UniProt P60615). The experiment in a line: compounds binding labelled alpha-BTX control protein – biochemical, small-molecule microarray, Alexa647 label, 635/667 nm fluorescence, artefact control for SMM control protein annotation, profiling panel (AID 1117). To be noted: alpha-BTX-A647 binding fluorescence, higher = more signal.
Sequence of Alpha-bungarotoxin (Bungarus multicinctus) (P60615 whole entry, looked up): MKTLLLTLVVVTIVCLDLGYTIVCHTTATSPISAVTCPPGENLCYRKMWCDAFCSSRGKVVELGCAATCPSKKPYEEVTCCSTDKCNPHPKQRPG

A further assay has as its target Albumin (Bos taurus) (UniProt P02769). As to the kind of experiment: compounds binding labelled BSA control protein – biochemical, small-molecule microarray, Alexa647 label, 635/667 nm fluorescence, artefact control for SMM control protein annotation, profiling panel (AID 1118).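 Note: score merges 667 nm emission intensity and signal-to-noise per printed compound spot.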 The conditions noted are these: BSA-A647 binding, fluorescence 635 nm, higher = more signal.

Assay [11] can be described thus: probe aXIP binding to arrayed compounds – biochemical, NeuroSMM set, 635/667 nm fluorescence, primary screen (AID 1119).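 Note: probe is the protein aXip251-270 applied at 1 µg/mL to compound-printed slides; binding of probe to printed compounds measured as 667 nm fluorescence plus signal to noise.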 To be noted: small-molecule microarray, higher = more signal, called active from +8 up or from −8 down.
Assay [12] in a line: probe aNOTCH3 binding on compound microarray – biochemical, small-molecule microarray, 635/667 nm fluorescence, primary screen (AID 1120).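 Note: probe is a biotin-tagged antibody raised against NOTCH3 rather than NOTCH3 protein; score merges spot fluorescence near 667 nm with spot signal to noise.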 The conditions noted are these: higher = more signal.
Assay [13] can be described thus: probe aNOTCH2 binding on compound microarray – biochemical, small-molecule microarray, 635/667 nm fluorescence, primary screen (AID 1121).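 Note: score merges feature fluorescence read at 667 nm with its signal to noise.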 The conditions noted are these: higher = more signal.
For assay [14], the target named is Carbonic anhydrase 2 (Homo sapiens) (UniProt P00918). The experiment in a line: compounds binding carbonic anhydrase 2 – biochemical, small-molecule microarray, Alexa647-labelled CAII, profiling panel (AID 1122). To be noted: CAII-A647 binding fluorescence, higher = more signal.
Assay [15] is described as follows: COS7 lysate on small-molecule microarray, probe aHis, 635 nm (AID 1123).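 Note: z-score combines 667nm fluorescence intensity with signal-to-noise per printed compound spot.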 The conditions noted are these: COS7 cell lysate, fluorescence, higher = more signal.
The nature of assay [16]: probe aLAP1 signal on lysate-treated microarray – cell lysate, small-molecule microarray, COS7 lysate, primary screen (AID 1124).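 Note: lysate comes from COS7 cells expressing LAP1 and is applied at 0.3 µg/mL; score merges spot fluorescence near 667 nm with signal-to-noise over triplicate slides.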 To be noted: probe aLAP1, fluorescence, higher = more signal.
The next assay concerns Sam68 (KHDRBS1). The experiment in a line: compounds binding KHDRBS1 protein – biochemical, small-molecule microarray, 635 nm fluorescence, primary screen (AID 1125).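 Note: score merges 667 nm channel intensity with signal to noise over triplicate slides.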 The conditions noted are these: higher = more signal.
The test system of assay [17] is Chordin-like protein 2 (CHRDL2). The experiment in a line: compounds binding chordin-like 2 – biochemical, small-molecule microarray, 635 nm fluorescence, primary screen (AID 1126).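 Note: printed compound slides probed with Chrdl2 protein at 4 µg/mL for 1 h at 4 C; score merges 667 nm emission intensity with signal to noise over three replicate slides.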 The conditions noted are these: fluorescence 635 nm, higher = more signal.
Assay [18] addresses Concanavalin-A (Canavalia ensiformis) (UniProt P02866). The experiment in a line: compounds binding concanavalin A lectin – biochemical, small-molecule microarray, Alexa647 label, 635 nm, artefact control for SMM control protein annotation, primary screen (AID 1127).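 Note: z combines 667 nm emission intensity with signal-to-noise across three replicate slides.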 To be noted: ConA-A647 binding fluorescence, higher = more signal.

Calls of active or inactive are those of the source.

Sequence of Albumin (Bos taurus) (P02769 whole entry, looked up): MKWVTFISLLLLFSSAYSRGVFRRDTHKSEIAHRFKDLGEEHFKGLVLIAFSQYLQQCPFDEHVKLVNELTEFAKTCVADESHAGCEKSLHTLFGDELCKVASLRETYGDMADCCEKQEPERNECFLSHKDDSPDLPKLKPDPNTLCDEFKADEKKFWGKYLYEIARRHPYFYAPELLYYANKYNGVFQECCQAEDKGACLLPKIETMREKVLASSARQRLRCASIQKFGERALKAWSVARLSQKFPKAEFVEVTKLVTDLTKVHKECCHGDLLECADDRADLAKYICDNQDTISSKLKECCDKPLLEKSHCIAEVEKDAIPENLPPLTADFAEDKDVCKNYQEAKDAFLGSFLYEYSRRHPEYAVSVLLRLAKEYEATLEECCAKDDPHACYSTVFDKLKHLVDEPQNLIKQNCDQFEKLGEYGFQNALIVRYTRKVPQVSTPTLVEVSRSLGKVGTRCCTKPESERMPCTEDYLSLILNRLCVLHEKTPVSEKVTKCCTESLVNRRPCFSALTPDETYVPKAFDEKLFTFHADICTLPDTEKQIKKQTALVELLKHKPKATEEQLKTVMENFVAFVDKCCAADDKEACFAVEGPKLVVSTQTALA
Sequence of Concanavalin-A (Canavalia ensiformis) (P02866 whole entry, looked up): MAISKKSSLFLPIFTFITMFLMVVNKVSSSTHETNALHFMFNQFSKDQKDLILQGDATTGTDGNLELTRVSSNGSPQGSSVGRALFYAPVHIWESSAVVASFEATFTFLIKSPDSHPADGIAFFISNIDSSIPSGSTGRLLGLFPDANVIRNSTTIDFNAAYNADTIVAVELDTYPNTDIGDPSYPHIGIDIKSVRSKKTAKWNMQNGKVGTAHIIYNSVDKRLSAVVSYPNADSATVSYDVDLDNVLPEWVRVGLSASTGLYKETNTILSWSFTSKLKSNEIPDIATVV
Sequence of Torsin-1A-interacting protein 1 (Homo sapiens) (Q5JTV8 whole entry, looked up): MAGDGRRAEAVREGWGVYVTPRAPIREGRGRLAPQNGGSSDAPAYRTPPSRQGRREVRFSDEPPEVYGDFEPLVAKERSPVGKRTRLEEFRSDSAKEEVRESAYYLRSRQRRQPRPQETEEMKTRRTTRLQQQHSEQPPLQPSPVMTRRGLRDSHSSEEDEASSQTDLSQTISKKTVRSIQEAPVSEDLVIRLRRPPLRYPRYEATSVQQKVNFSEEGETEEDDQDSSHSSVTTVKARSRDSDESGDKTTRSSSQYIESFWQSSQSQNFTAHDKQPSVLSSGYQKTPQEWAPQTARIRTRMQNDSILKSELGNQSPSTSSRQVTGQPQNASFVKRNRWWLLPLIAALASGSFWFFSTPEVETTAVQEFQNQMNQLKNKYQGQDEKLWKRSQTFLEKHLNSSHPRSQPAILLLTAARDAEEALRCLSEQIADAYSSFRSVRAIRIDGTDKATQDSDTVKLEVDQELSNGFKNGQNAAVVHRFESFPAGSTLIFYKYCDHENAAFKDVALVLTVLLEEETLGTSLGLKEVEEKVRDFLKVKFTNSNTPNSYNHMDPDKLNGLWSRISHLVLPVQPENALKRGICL

As for `CCCCCN1CC=CC23O[C@@H]4C=CCOC(=O)[C@@H]4[C@H]2C(=O)N(CCCO)[C@@H]3C1=O` (stereo not given in full), the composite z-score in assay [1] was 1.35; in assay [3], -0.642; in assay [4] it was -0.568; in assay [5], 0.487; in assay [6], -0.204; in assay [7] it was -0.0709. Moreover, the composite z-score is 0.0707 in assay [8]; 2.65 in assay [9]; -0.339 in [10]; 1.02 with Albumin (Bos taurus); -0.245 in assay [12]; -0.155 in assay [13]. Further, the composite z-score in assay [14] was 0.851; in assay [15], 2.39; in assay [16], 0.937; in the assay with Sam68 (KHDRBS1), 1.28; in assay [17], -0.205; in assay [18] it was 0.221. For the same molecule, the z-score in assay [2] is -0.538. In addition, the composite Z-score in assay [11] is 1.01 (inactive).

With `CCOC(=O)C[C@H]1[C@H](OC(=O)Cc2ccc3c(c2)OCO3)[C@@H](NC(=O)c2ccc(-c3ccccc3)cc2)c2cc(OCCCO)ccc2N1C(=O)c1ccccc1`, the composite z-score in assay [1] was 1.06; in [3], 0.525; in [4] it was 0.326; in [5], -0.0305; in assay [6] it was -0.113; in assay [7] it was 0.0483. In addition, the composite z-score in assay [8] was -0.287; in [9], 0.42; in assay [10], 0.815; with Albumin (Bos taurus) it was 0.731; in assay [12], 0.0316; in assay [13] it was -0.0649. In addition, the composite z-score in assay [14] was 0.364; in assay [15] it was 0.341; in assay [16], -0.202; in the assay on Sam68 (KHDRBS1), 0.792; in [17] it was 0.379; in assay [18], 0.645. This molecule also showed a z-score in assay [2] of -1.25. In assay [11], the composite Z-score was 0.133 (inactive).

Turning to `C=CCNC(=O)[C@H]1[C@@H]2C(=O)O[C@@H](c3ccccc3)[C@@H](c3ccccc3)N2[C@@H](c2ccc(O)cc2)[C@]12C(=O)N(C(=O)OCCOC)c1ccc(C#CCCO)cc12`, the composite z-score in assay [1] is 0.889; in assay [3], -0.166; in assay [4], 0.0387; in assay [5], 0.171; in [6] it was -0.185; in assay [7], 0.0639. In addition, the composite z-score in [8] was -0.332; in assay [9], 1.35; in assay [10], 1.25; with Albumin (Bos taurus), 0.534; in assay [12] it was -0.155; in assay [13], -0.0942. In addition, the composite z-score in assay [14] is 0.701; in [15] it was 2.1; in assay [16], 0.881; in the assay with Sam68 (KHDRBS1) it was 1.08; in [17], -0.445; in [18], 0.903. For the same molecule, the z-score in assay [2] was -0.605. In assay [11], the composite Z-score was -0.228 (inactive).

For the molecule `COC(=O)[C@@]1(Cc2ccccc2)[C@H]2c3cc(C(=O)N4CCCC4)n(C)c3C[C@H]2CN1C(=O)c1ccccc1`, the composite z-score in [1] is 0.123; in assay [3], -0.302; in assay [4] it was 2.57; in [5], 0.961; in [6] it was -0.0481; in [7] it was -0.2. Also, the composite z-score in assay [8] was 0.268; in assay [9], 1.28; in assay [10], 0.455; with Albumin (Bos taurus) it was 1.06; in assay [12], 0.347; in assay [13] it was -0.138. Further, the composite z-score in assay [14] was 0.912; in assay [15] it was 2.35; in assay [16], 0.711; in the assay with Sam68 (KHDRBS1) it was -0.0981; in assay [17] it was -1.18; in assay [18], 1.07. Moreover, the z-score in assay [2] was -1.45. Further, in assay [11], the composite Z-score is 0.363 (inactive).

As for `COC(=O)[C@@]1(Cc2ccc(OC)cc2)[C@H]2c3cc(C(=O)N(C)C)n(Cc4c(OC)[nH]cc(C)c4=O)c3C[C@H]2CN1C(=O)c1ccccc1`, the composite z-score is -0.117 in assay [1]; 0.464 in assay [3]; 0.352 in [4]; -0.117 in assay [5]; -0.16 in [6]; -0.352 in assay [7]. Moreover, the composite z-score in assay [8] is -0.248; in [9] it was 0.808; in assay [10] it was -0.0941; with Albumin (Bos taurus), 0.589; in [12] it was 1.04; in [13] it was 0.107. In addition, the composite z-score in assay [14] was 0.881; in assay [15], 1.57; in [16] it was -0.155; with Sam68 (KHDRBS1), -0.0964; in assay [17], -0.218; in assay [18], -0.172. Further, the z-score in [2] was -1.1. Besides, in assay [11], the composite Z-score was 0.0562 (inactive).
